Reference: PubChem BioAssay AID2073 (Sanford-Burnham Center for Chemical Genomics, 2009)
Out of some 290,000 compounds screened, about 570 (0.2%) were called active. About 1% were inconclusive and are not listed. Rule as the data show it: active = inhibition mostly above about 51% (no sharp cut-off); inconclusive = no clear call, values can overlap the other calls; inactive = mostly below about 53%. Shown is part of a subset that was picked to be rich in actives.

Target: Voltage-dependent N-type calcium channel subunit alpha-1B (Homo sapiens) (UniProt Q00975)
Sequence (Q00975 whole entry, looked up): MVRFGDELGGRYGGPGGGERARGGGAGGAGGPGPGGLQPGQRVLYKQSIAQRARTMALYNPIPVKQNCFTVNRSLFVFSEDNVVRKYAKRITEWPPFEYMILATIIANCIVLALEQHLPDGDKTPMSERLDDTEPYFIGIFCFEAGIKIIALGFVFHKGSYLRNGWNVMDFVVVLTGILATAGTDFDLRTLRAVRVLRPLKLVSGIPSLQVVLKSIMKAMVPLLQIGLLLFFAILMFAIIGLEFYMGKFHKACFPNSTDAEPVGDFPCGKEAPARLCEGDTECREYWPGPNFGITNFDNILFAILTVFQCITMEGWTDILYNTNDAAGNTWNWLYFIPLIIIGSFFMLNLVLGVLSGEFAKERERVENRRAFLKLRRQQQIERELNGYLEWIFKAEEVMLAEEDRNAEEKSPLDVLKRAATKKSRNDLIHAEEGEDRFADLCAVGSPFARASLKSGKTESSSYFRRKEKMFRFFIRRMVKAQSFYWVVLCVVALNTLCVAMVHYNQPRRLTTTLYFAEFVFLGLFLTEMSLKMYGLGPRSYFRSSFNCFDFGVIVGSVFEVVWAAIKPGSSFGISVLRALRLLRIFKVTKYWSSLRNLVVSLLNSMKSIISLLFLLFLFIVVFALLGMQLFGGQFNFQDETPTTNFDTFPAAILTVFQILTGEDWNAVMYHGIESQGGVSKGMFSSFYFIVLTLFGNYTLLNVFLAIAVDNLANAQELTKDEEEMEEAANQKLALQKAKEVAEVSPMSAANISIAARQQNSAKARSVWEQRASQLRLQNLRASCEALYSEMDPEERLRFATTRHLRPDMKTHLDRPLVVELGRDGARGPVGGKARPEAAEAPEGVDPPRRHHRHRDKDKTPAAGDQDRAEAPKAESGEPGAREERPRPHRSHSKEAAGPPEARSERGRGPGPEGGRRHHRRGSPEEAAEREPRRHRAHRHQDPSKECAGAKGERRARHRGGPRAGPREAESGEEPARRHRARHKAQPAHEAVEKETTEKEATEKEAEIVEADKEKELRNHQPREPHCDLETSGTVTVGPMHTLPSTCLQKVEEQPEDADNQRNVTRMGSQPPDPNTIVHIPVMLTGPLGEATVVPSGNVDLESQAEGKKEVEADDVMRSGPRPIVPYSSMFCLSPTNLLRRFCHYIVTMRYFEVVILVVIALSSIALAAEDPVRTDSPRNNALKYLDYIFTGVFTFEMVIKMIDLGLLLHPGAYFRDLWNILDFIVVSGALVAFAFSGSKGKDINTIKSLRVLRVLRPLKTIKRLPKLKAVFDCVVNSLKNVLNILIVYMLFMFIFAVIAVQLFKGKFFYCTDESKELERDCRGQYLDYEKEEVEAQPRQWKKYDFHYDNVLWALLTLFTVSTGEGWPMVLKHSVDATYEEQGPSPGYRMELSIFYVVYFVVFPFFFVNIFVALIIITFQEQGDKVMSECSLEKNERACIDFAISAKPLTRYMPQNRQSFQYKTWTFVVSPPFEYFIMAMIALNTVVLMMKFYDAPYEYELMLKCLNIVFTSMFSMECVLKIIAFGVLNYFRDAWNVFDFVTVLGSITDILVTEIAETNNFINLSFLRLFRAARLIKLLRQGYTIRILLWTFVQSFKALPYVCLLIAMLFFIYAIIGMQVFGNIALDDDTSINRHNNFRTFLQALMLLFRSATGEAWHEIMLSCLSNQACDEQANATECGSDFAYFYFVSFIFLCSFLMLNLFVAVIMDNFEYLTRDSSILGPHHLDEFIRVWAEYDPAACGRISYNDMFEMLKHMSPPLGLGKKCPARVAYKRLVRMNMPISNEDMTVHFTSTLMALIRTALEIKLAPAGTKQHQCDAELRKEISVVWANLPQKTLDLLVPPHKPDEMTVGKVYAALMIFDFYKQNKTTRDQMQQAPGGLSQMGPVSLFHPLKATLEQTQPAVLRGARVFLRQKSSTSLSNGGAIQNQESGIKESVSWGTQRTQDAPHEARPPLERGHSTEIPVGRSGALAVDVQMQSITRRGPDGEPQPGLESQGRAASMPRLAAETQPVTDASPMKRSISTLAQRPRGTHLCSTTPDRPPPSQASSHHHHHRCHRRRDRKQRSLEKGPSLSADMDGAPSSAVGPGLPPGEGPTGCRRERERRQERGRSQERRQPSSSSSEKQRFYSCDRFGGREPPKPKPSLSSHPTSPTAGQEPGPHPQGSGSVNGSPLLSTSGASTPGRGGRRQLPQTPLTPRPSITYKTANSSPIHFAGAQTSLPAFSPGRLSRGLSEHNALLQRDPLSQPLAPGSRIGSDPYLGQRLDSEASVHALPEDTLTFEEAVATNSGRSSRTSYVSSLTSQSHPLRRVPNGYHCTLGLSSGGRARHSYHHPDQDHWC
Assay: disruptors of CaV2.2 binding to Mint1 – biochemical, HTRF (AID 2073)
Conditions: HTRF protein-protein interaction, Mint1-CaV2.2, at 20 µM, stronger effect = higher value
[1] = measured here: average of repeat tests

Structure (SMILES): O=C(N/N=C/c1ccoc1)c1cc(O)cc(O)c1
- inhibition: 18.3% (inactive)

Structure (SMILES): Cc1nc2c(c(=O)n1Cc1ccccc1Cl)c1nc3ccccc3nc1n2Cc1ccco1
- inhibition: 38.1% (inactive)

Structure (SMILES): Cn1c(N)c(C(=O)COC(=O)c2cc(-c3ccco3)nc3ccccc23)c(=O)n(C)c1=O
- inhibition: 50.3% (inactive)
- inhibition [1]: 29.1%

Structure (SMILES): O=C(Nc1ccc(S(=O)(=O)Nc2nccs2)cc1)c1ccc(F)cc1
- inhibition: 11.1% (inactive)

Structure (SMILES): O=C(COC(=O)CCC(=O)c1cccs1)NCc1ccco1
- inhibition: 57.8% (active)

Structure (SMILES): CC(=O)N1CCN(C(=O)c2ccc3c(c2)OCCO3)CC1
- inhibition: 16.6% (inactive)

Structure (SMILES): c1coc(C2=Nc3cccc4cccc(c34)N2)c1
- inhibition: 54.2% (active)

Structure (SMILES): COc1ccc(-c2nnc(SCC(=O)NCc3cccs3)n2C(C)C)cc1
- inhibition: -14.7% (inactive)

Structure (SMILES): O=C(c1ccco1)C(O)c1ccco1 (stereo unspecified)
- inhibition: 16.7% (inactive)

Structure (SMILES): Cc1cc(C)c2c(c1)NC(c1cc3c(cc1Br)OCO3)C1CC=CC21 (stereo unspecified)
- inhibition: 12.6% (inactive)

Structure (SMILES): Nc1c(C(=O)NCC2CCCO2)sc2nc3c(c(-c4ccco4)c12)CC/C3=C\c1ccco1 (stereo unspecified)
- inhibition: 86.1% (active)

Structure (SMILES): CCOC(=O)C1CCCN(C(=O)CC(C)c2ccccc2)C1 (stereo unspecified)
- inhibition: -3.1% (inactive)

Structure (SMILES): Cc1ccc2c(Cl)cc(Cl)c(OCC(=O)NC(=O)NCc3ccco3)c2n1
- inhibition: 17.4% (inactive)

Structure (SMILES): COc1ccccc1/C=c1\sc2nc(-c3ccco3)nn2c1=O
- inhibition: 35.1% (inactive)

Structure (SMILES): O=C1c2ccccc2C(=O)N1C/C=C/CN1C(=O)c2ccccc2C1=O
- inhibition: 0% (inactive)

Structure (SMILES): CC(=O)c1ccc(N2CCN(C(=O)c3nn(C)c4c3CS(=O)(=O)c3ccccc3-4)CC2)cc1
- inhibition: 9% (inactive)

Structure (SMILES): O=C(NCc1ccco1)c1cnc2ccccn2c1=O
- inhibition: 0.3% (inactive)

Structure (SMILES): COc1cc(OC)c(C2C(C#N)=C(C)NC(C)=C2C#N)c(C(=O)O)c1
- inhibition: -3.5% (inactive)

Structure (SMILES): Cc1cc(C)c(NC(=S)N(Cc2cccnc2)Cc2ccco2)c(C)c1
- inhibition: 0.6% (inactive)

Structure (SMILES): Cc1cc2nc3c(=O)n(Cc4ccccc4)c(=O)[nH]c3nc2cc1N
- inhibition: 55.1% (active)

Structure (SMILES): COc1cc(CNCCO)cc(Br)c1OCc1cccs1
- inhibition: -3.4% (inactive)

Structure (SMILES): O=C(O)CCCCCCCC(=O)O
- inhibition: 0.9% (inactive)

Structure (SMILES): Cc1cccc(C)c1NCc1n[nH]c(=S)n1-c1ccccc1
- inhibition: -8.3% (inactive)

Structure (SMILES): N#Cc1c(N)sc(=S)c2c1CCN(Cc1ccccc1)C2
- inhibition: 52.4% (active)

Structure (SMILES): Cc1ccc(NC(=O)NC(=O)CSc2nnnn2C)c(C)c1
- inhibition: -7.8% (inactive)

Structure (SMILES): CCOC(=O)c1ccc(N2C(=O)CC(C(=O)OC)=C2C)cc1
- inhibition: 3.2% (inactive)

Structure (SMILES): Fc1ccccc1N1CCN(C2CCCN(Cc3ccccc3C(F)(F)F)C2)CC1 (stereo unspecified)
- inhibition: -0.4% (inactive)

Structure (SMILES): COc1ccc(CCNCC(=O)Nc2c(C)cc(C)cc2C)cc1OC
- inhibition: -6.8% (inactive)

Structure (SMILES): CCOC(=O)C(O)(CC(=O)c1ccc(OC)cc1)C(F)(F)F (stereo unspecified)
- inhibition: -6.5% (inactive)

Structure (SMILES): COc1cccc2c(=O)c3cccc(N)c3[nH]c12
- inhibition: 52.3% (active)

Structure (SMILES): CNc1ccc(Br)cc(C(=O)/C=C/c2ccc(Cl)cc2Cl)c1=O
- inhibition: 52.7% (active)

Structure (SMILES): Cc1[nH]cnc1C(=O)N/N=C/c1ccc([N+](=O)[O-])s1
- inhibition: -7.6% (inactive)

Structure (SMILES): CCCCc1ccc(-c2csc(/C(C#N)=C/c3ccco3)n2)cc1
- inhibition: 49.9% (inactive)

Structure (SMILES): COC(=O)/C=C1/SC(=Nc2ccc(C)cc2C)NC1=O
- inhibition: 0.9% (inactive)

Structure (SMILES): CCc1cccc(C)c1NC(=O)CSc1nc2ccc(N3C(=O)c4ccccc4C3=O)cc2s1
- inhibition: 17.8% (inactive)

Structure (SMILES): COc1cc(OC)c(C2CC(=O)N3CN(c4ccc(C)cc4)CSC3=C2C#N)cc1OC (stereo unspecified)
- inhibition: 65.7% (inactive)
- inhibition [1]: 14.9%

Structure (SMILES): COC(c1ccccc1)c1nnc(CCC(=O)NCc2ccc3ncccc3c2)o1 (stereo unspecified)
- inhibition: 50% (active)

Structure (SMILES): O=c1[nH]c2ccccc2c2nc3ccccn3c12
- inhibition: 23.2% (inactive)

Structure (SMILES): Cc1ccc(C(=O)O)cc1-c1ccc(/C=C2\SC(=O)N(CC(=O)Nc3ccccc3)C2=O)o1
- inhibition: 24% (inactive)

Structure (SMILES): O=C1N/C(=C/c2ccc(N3CCOCC3)o2)C(=O)N1c1cccc(Cl)c1
- inhibition: 58.7% (active)

Structure (SMILES): CCOC(=O)C1=C(Cc2ccc(OC)cc2)C(=O)c2ccccc2C1=O
- inhibition: 61.9% (active)

Structure (SMILES): CCOc1ccc(CCNC(=O)CSc2nnnn2C)cc1OCC
- inhibition: 0% (inactive)

Structure (SMILES): COc1cc(C2CC(=O)Nc3n[nH]c(-c4ccccc4)c32)cc(OC)c1OC (stereo unspecified)
- inhibition: 8.3% (inactive)

Structure (SMILES): O=C(OCc1cc(=O)n2c(n1)sc1ccccc12)c1ccc(O)cc1O
- inhibition: 60.2% (active)

Structure (SMILES): COc1ccc2[nH]c(=O)c(CN(Cc3nnnn3Cc3ccco3)C3CCCCC3)cc2c1
- inhibition: 1.1% (inactive)

Structure (SMILES): O=C(/C=C/c1cccs1)Nc1nc(-c2ccccc2)cs1
- inhibition: 10% (inactive)

Structure (SMILES): COC(=O)Cn1c(C)nc2c(sc3nc(C)cc(C)c32)c1=O
- inhibition: 7.1% (inactive)

Structure (SMILES): CN(C)C(=O)CCC(=O)N1CCCC(N2CCN(c3cccc(C(F)(F)F)c3)CC2)C1 (stereo unspecified)
- inhibition: 5.4% (inactive)

Structure (SMILES): OCCN1CCN(c2ncnc3c2sc2nc(N4CCOCC4)c4c(c23)CCC4)CC1
- inhibition: 3.4% (inactive)

Structure (SMILES): CNC(=O)c1c(O)c2cccc3c2n(c1=O)CCC3
- inhibition: 22.2% (inactive)

Structure (SMILES): CCc1ccc2nc(NC(=O)c3ccc(N4C(=O)CCC4=O)cc3)sc2c1
- inhibition: 32.1% (inactive)

Structure (SMILES): CC1(C)CC(NC(=O)c2ccccc2C(=O)NC2CC(C)(C)NC(C)(C)C2)CC(C)(C)N1
- inhibition: 32.5% (inactive)

Structure (SMILES): O=C(NCc1ccccc1)c1ccc2nc(-c3ccco3)c(-c3ccco3)nc2c1
- inhibition: 55.4% (inactive)
- inhibition [1]: 20.4%

Structure (SMILES): O=C(O)C=C1CCN(c2ncc(C(F)(F)F)cc2Cl)CC1
- inhibition: 13.7% (inactive)

Structure (SMILES): CC(C)CCN(C)C1CCN(S(=O)(=O)c2cccc(C(F)(F)F)c2)CC1
- inhibition: 12.2% (inactive)

Structure (SMILES): Cc1ccsc1/C=C/C1=Cc2c(sc(NC(=O)CSc3n[nH]c(N)n3)c2C#N)C(C)(C)C1
- inhibition: 20.6% (inactive)

Structure (SMILES): Cc1ccc(CNC(=O)c2ccc(S(=O)(=O)Nc3c(C)n(C)n(-c4ccccc4)c3=O)cc2)cc1
- inhibition: 0.9% (inactive)

Structure (SMILES): CCc1ccccc1NC(=S)NC1CC2CCC(C1)N2Cc1ccc(F)cc1 (stereo unspecified)
- inhibition: -9.8% (inactive)

Structure (SMILES): CCN1C(=O)/C(=C/C=C2/Sc3ccccc3N2CCO)SC1=S
- inhibition: 38.4% (inactive)

Structure (SMILES): OC1CNCc2cc3c(cc21)OCCO3 (stereo unspecified)
- inhibition: -5.4% (inactive)

Structure (SMILES): Cc1ccc(Nc2nc(=O)c3cccnc3s2)cc1
- inhibition: 2.2% (inactive)

Structure (SMILES): Cc1ncoc1C(=O)Nc1ncc([N+](=O)[O-])s1
- inhibition: 68% (active)

Structure (SMILES): O=S(=O)(Nc1cc(Sc2cccc3cccnc23)c(O)c2ccccc12)c1ccc(F)cc1
- inhibition: -17% (inactive)

Structure (SMILES): Fc1cccc(Cl)c1CNn1cn[nH]c1=S
- inhibition: -3% (inactive)

Structure (SMILES): CC1(C)Cc2c(c(N3CCCC3)nc3sc4c(N5CCN(CCO)CC5)ncnc4c23)CO1
- inhibition: -8.9% (inactive)

Structure (SMILES): COc1ccccc1N1CSC2=C(C#N)C(c3ccc(SC)cc3)CC(=O)N2C1 (stereo unspecified)
- inhibition: 81.5% (active)

Structure (SMILES): CCOC(=O)c1sc(NC(=O)CN2C(=O)NC3(CC(C)CC(C)(C)C3)C2=O)c(C(=O)OCC)c1C (stereo unspecified)
- inhibition: 13.6% (inactive)

Structure (SMILES): COc1ccc(NC(=O)Nc2nnc(-c3ccncc3)s2)cc1
- inhibition: 3.4% (inactive)

Structure (SMILES): COc1ccc(CN(CC(=O)NC(C)C)C(=O)CCC(=O)Nc2nccs2)cc1
- inhibition: 9.7% (inactive)

Structure (SMILES): O=S(=O)(NC1=NCCCCC1)c1ccccc1Cl
- inhibition: 7.5% (inactive)

Structure (SMILES): O=C(CSc1nnc(SCc2ccc(Cl)cc2)s1)N/N=C/c1c[nH]c2ccccc12
- inhibition: 50.2% (inactive)
- inhibition [1]: 42.7%

Structure (SMILES): CCn1ncc(-c2ccnc3cc(C(=O)O)nn23)c1C
- inhibition: 67.9% (active)

Structure (SMILES): COc1ccccc1CNC(=O)c1ccc(Br)o1
- inhibition: -2% (inactive)

Structure (SMILES): O=C(COc1ccc(Br)cc1Cl)c1ccc[nH]1
- inhibition: 24.7% (inactive)

Structure (SMILES): O=C(O)c1ccc(/C=C/c2nc3sc4c(c3c(=O)[nH]2)CCC4)cc1
- inhibition: 40.5% (inactive)

Structure (SMILES): CC[N+](CC)(CC#Cc1ccccc1)CC(=O)c1ccc(Cl)cc1
- inhibition: -0.1% (inactive)

Structure (SMILES): Fc1cccc(Cl)c1CSc1nnc2ccccn12
- inhibition: 4% (inactive)

Structure (SMILES): OCc1ccccc1N=c1ssnc1Cl
- inhibition: 9.9% (inactive)

Structure (SMILES): Cc1ccc(C(C)C)c(OCc2ccc(C(=O)N/N=C/c3ccc(O)c(O)c3)cc2)c1
- inhibition: 20.5% (inactive)

Structure (SMILES): N/C(Cc1ccc(Cl)c(Cl)c1)=N\OC(=O)c1ccc(Br)o1
- inhibition: 5.1% (inactive)

Structure (SMILES): O=C1CCCN1c1cc(Cl)ccc1Cl
- inhibition: -4.5% (inactive)

Structure (SMILES): CN1CCN(c2ccccc2NC(=O)c2cccc(OCc3ccccc3)c2)CC1
- inhibition: 19% (inactive)

Structure (SMILES): CC(=O)Nc1nc2c(s1)CCc1ccccc1-2
- inhibition: -3.5% (inactive)

Structure (SMILES): CCOC(=O)c1sc(NC(=O)CCCCCN2C(=O)c3cccc4cccc(c34)C2=O)nc1C
- inhibition: 52.5% (active)

Structure (SMILES): O=C(/C=C/c1ccco1)Nc1nc(-c2ccccc2)cs1
- inhibition: 26.4% (inactive)

Structure (SMILES): CC(=O)Nc1ccc(S(=O)(=O)N2CCOCC2)cc1
- inhibition: 11.4% (inactive)

Structure (SMILES): C=CCN=C(NC#N)SCC(=O)NCc1ccccc1
- inhibition: 2.2% (inactive)

Structure (SMILES): O=C(Nc1ccc2c(c1)nc1n2CCN(C2CCCCC2)C1)c1ccco1
- inhibition: 57.2% (active)

Structure (SMILES): CCCSCCCNC(=O)c1cc2c(s1)CS(=O)(=O)C2
- inhibition: 2% (inactive)

Structure (SMILES): C/C(=N\NC(=O)c1cccs1)c1ccc(C(=O)O)s1
- inhibition: 12.5% (inactive)

Structure (SMILES): O=C1OC(c2ccc(F)cc2)=C/C1=C\c1ccc(O)cc1
- inhibition: -0.4% (inactive)

Structure (SMILES): COc1cccc2nc3cc(C)c(C)cc3nc12
- inhibition: 23.4% (inactive)
